Laboratory results published in PubChem BioAssay (Tox21).
Values joined by “and” are separate entries in the source; they are usually repeats but may differ in a detail not shown here. Equal entries are not always repeated. Results filed as inconclusive are left out. Active and inactive are the calls of the source. Unless noted, calls follow the shape of the dose curve; as a rule, active = well fitted curve in the direction sought with a large enough effect in the repeat runs; inconclusive = weak or mixed curves; inactive = no such curve, though single readings can be large; an effect the other way counts as inactive or inconclusive.

Assays:
[1] = target: Thyrotropin receptor (Homo sapiens) (UniProt P16473); experiment: qHTS assay to identify small molecule antagonists of the thyroid stimulating hormone receptor (TSHR) signaling pathway (AID 1259385; calls by dose curve; also: nearly all actives have a fitted effect of over 20% in size)
Outline: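 TSHR-HEK293 cells were plated and held 18 h at 37C/5% CO2, then given compound plus Ro20-1724 and stimulated with TSH at 1.5 ng/mL final. After 30 min at room temperature, cAMP was detected with cAMP-d2/anti-cAMP-cryptate (1 h) by fluorescence.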

[2] = qHTS assay to identify small molecule agonists of the estrogen receptor alpha (ER-alpha) signaling pathway in the presence of an antagonist - cell viability counter screen (AID 1259386);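 also: cells exposed to compounds for 22 h at 37 °C before the viability read; nearly all actives have a fitted effect of over 30% in size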; also: potency is read from the fitted curve at half-maximal effect; as to activity change, negative = cytotoxicity: series mostly up to about 92 µM
Outline: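 Viability counter screen using VM7Luc4E2 (full-length ER-alpha, four ERE-luciferase). The cells were treated with compounds alongside ICI-182,780 10.0nM for 22hr, and live-cell protease fluorescence was quantified with CellTiter-Fluor.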

[3] = target: Progesterone receptor (Homo sapiens) (UniProt P06401); experiment: qHTS assay to identify small molecule agonists of the progesterone receptor (PR) signaling pathway (AID 1346784; calls by dose curve; also: nearly all actives have a fitted effect of over 30% in size)
Outline: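 Fluorescence from LiveBLAzer B/G FRET substrate cleavage (2 hr, RT) reported PR activation in PR-UAS-bla HEK 293T cells treated 16 hr at 37C/5% CO2 with compounds; medium contained 2% charcoal-stripped FBS.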

[4] = target: Progesterone receptor (Homo sapiens) (UniProt P06401); experiment: qHTS assay to identify small molecule antagonists of the progesterone receptor (PR) signaling pathway (AID 1346795; active = well fitted inhibition curve with a large enough effect in the signal ratio in the repeat runs, not every such curve was filed as active; the % refers to the signal ratio)
Outline: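 Fluorescence intensity measured 2 hr after adding beta-lactamase FRET substrate to PR-UAS-bla HEK293T cells that had been co-treated 16 hr with compound and 1 nM R5020 (final concentration) in 2% charcoal-stripped FBS.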

[5] = qHTS assay to identify small molecule antagonists of the progesterone receptor (PR) signaling pathway - cell viability counter screen (AID 1346798); also: series mostly up to about 92 µM; nearly all actives have a fitted effect of over 50% in size
Outline: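 CellTiter-Glo luminescence; PR-UAS-bla HEK293T, 3,000 cells/well; compound + R5020, 16 hr, 37C/5% CO2; 30 min RT before read.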

[6] = qHTS assay to identify small molecule agonists of the progesterone receptor (PR) signaling pathway - cell viability counter screen (AID 1346799; calls by dose curve; also: nearly all actives have a fitted effect of over 45% in size)
Outline: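 In parallel with the beta-lactamase readout, cytotoxicity toward PR-UAS-bla HEK293T cells was measured by CellTiter-Glo luminescence following 16 hr compound incubation in 2% charcoal-stripped FBS medium.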

[7] = qHTS assay to identify small molecule antagonists of the TGF-beta/Smad signaling pathway - cell viability counter screen (AID 1346824); also: nearly all actives have a fitted effect of over 50% in size
Outline: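 SBE-bla HEK 293T cells were plated overnight at 37 C, then given compounds in DMSO plus TGF-beta1 (added as 0.25 ng/mL solution) for 5 hr. After the bla read, CellTiter-Glo was added to the same wells and luminescence read after 30 min at room temperature.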

[8] = qHTS assay to identify small molecule agonists of the TGF-beta/Smad signaling pathway - cell viability counter screen (AID 1346829); also: top concentration of the series differs between compounds; nearly all actives have a fitted effect of over 45% in size
Outline: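 Here the cytotoxicity of library compounds is measured in SBE-bla HEK 293T cells treated for 5 hr, using CellTiter-Glo added to wells already read for the beta-lactamase reporter.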

[9] = qHTS assay to identify small molecule agonists of the TGF-beta/Smad signaling pathway (AID 1346859; active = well fitted activation curve with a large enough effect in the signal ratio in the repeat runs, not every such curve was filed as active; the % refers to the signal ratio; also: series mostly up to about 77 µM)
Outline: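 After overnight seeding, SBE-bla HEK 293T cells are dosed with compounds in DMSO and kept 5 hr at 37 C, 5% CO2. LiveBLAzer-type FRET substrate is then applied for 2 hr at room temperature.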

[10] = Human pregnane X receptor (PXR) small molecule agonists, qHTS cell viability counter screen (AID 1346977); also: nearly all actives have a fitted effect of over 50% in size
Outline: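 Viability counter screen: CellTiter-Fluor signal in PXR-Luc HepG2 cells, 24hr compound exposure, 37C, 5% CO2.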

[11] = Caspase-3/7 induction in HepG2 cells by small molecules, qHTS assay (AID 1346978); also: nearly all actives have a fitted effect of over 15% in size
Outline: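 Wild-type HepG2 cells (2,000/well) were settled 5 h at 37 C, 5% CO2, then exposed to compounds in DMSO for 17 h. Caspase-3/7 activity was read by luminescence 30 min after adding Caspase-Glo 3/7 reagent at room temperature.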

[12] = Caspase-3/7 induction in CHO-K1 cells by small molecules, qHTS assay (AID 1346980); also: nearly all actives have a fitted effect of over 15% in size
Outline: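 Wild-type cells were seeded at 1,500 per well and settled 5 hr at 37 C, 5% CO2, then exposed to DMSO-dissolved compounds for 17 hr. Caspase-Glo 3/7 reagent was added, and luminescence was read after 30min at room temperature.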

[13] = Caspase-3/7 induction in HepG2 cells by small molecules, qHTS cell viability counter screen (AID 1346981); also: nearly all actives have a fitted effect of over 30% in size; also: potency is read from the fitted curve at half-maximal effect; as to activity change, negative = cytotoxicity: series mostly up to about 92 µM
Outline: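 Viability determined by CellTiter-Fluor fluorescence in HepG2 wells also used for the luminescent Caspase-Glo 3/7 read. Compounds were present for 16 hr at 37 C, 5% CO2 before reagent addition.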

[14] = target: Nuclear receptor subfamily 1 group I member 2 (Homo sapiens) (UniProt O75469); experiment: Human pregnane X receptor (PXR) small molecule agonists, qHTS assay (AID 1346982); also: nearly all actives have a fitted effect of over 35% in size; also: potency is read from the fitted curve at half-maximal effect
Outline: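 Compound-induced hPXR transactivation of a CYP3A4 luciferase reporter was scored in HepG2 PXR-Luc cells over 24 hr at 37 C, 5% CO2, by luminescence.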

[15] = target: Cytochrome P450 2D6 (Homo sapiens) (UniProt P10635); experiment: Cytochrome P450 Family 2 Subfamily D Member 6 (CYP2D6) small molecule antagonists: luciferase reporter qHTS assay (AID 1671196); also: nearly all actives have a fitted effect of over 50% in size; also: potency is read from the fitted curve at half-maximal effect; as to activity change, negative = inhibition: series mostly up to about 120 µM
Outline: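 Each well received CYP2D6 with its proluciferin substrate and chemical, sat 10 min, then got NADPH regeneration solution for 1 h at room temperature. Luminescence in RLU served as the activity measure.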

[16] = target: Thyrotropin-releasing hormone receptor (Homo sapiens) (UniProt P34981); experiment: qHTS assay to identify small molecule antagonists of the thyrotropin-releasing hormone receptor (TRHR) signaling pathway (AID 1346877; active = well fitted inhibition curve with a large enough effect in the repeat runs, not every such curve was filed as active; also: series mostly up to about 51 µM)
Outline: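 Following an 18 h incubation at 37 °C and a 2 h calcium dye load, TRHR-HEK293 cells were exposed to compound (5 min, room temperature) and challenged with TRH, 1 nM final.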

[17] = target: Thyrotropin-releasing hormone receptor (Homo sapiens) (UniProt P34981); experiment: qHTS assay to identify small molecule agonists of the thyrotropin-releasing hormone receptor (TRHR) signaling pathway (AID 1346891; calls by dose curve;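 also: HEK293 cells expressing TRHR with calcium dye readout; series mostly up to about 58 µM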)
Outline: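 Compounds were tested as agonists at 15 concentrations, in triplicate, on TRHR-Hek293 cells; calcium-sensitive dye fluorescence was recorded for 3 min following addition.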

[18] = Caspase-3/7 induction in CHO-K1 cells by small molecules, qHTS cell viability counter screen (AID 1346979); also: nearly all actives have a fitted effect of over 35% in size
Outline: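 Viability readout by fluorescence (CellTiter-Fluor) on wild-type CHO-K1 cells exposed for 16hr at 37C and 5% CO2 to compounds delivered in DMSO; reagent incubated 1hr before reading.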

[19] = target: Nuclear receptor subfamily 1 group I member 2 (Rattus norvegicus) (UniProt Q9R1A7); experiment: Rat pregnane X receptor (rPXR) activation by small molecules, qHTS assay (AID 1346983); conditions: rPXR luciferase reporter cells, One-Glo luminescence, 24 h; max activation: stronger effect = higher value; also: nearly all actives have a fitted effect of over 20% in size
Outline: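 Cell-based rPXR luciferase reporter assay, 2,000 cells per well, rested 5hr at 37 C before compound addition in DMSO, then 24 hr at 37 C. One-Glo reagent was added and luminescence read after 30 min at room temperature.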

[20] = target: Nuclear receptor subfamily 1 group I member 2 (Homo sapiens) (UniProt O75469); experiment: CYP3A4 induction through human pregnane X receptor (PXR) by small molecules, qHTS assay (AID 1346984); also: nearly all actives have a fitted effect of over 40% in size
Outline: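 Readings come from a luciferase reporter: DPX-2 cells, which are HepG2 cotransfected with PXR and a CYP3A4-promoter construct, were exposed to test compounds for 24 h at 37C before One-Glo detection.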
% is scaled to controls: 0 for no effect and ±100 for the full control effect.

Sequence of Nuclear receptor subfamily 1 group I member 2 (Homo sapiens) (O75469 whole entry, looked up): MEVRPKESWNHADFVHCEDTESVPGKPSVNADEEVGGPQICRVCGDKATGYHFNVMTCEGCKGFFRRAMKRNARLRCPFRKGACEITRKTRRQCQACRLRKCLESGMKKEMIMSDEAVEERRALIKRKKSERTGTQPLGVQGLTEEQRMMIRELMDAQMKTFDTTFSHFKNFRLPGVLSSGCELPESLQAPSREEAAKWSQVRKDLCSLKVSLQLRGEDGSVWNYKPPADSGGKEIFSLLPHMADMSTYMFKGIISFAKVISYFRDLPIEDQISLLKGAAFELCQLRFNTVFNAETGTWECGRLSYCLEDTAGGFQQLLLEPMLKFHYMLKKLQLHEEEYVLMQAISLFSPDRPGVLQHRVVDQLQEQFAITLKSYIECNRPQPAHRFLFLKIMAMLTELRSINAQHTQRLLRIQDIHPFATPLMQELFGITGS
Sequence of Thyrotropin receptor (Homo sapiens) (P16473 whole entry, looked up): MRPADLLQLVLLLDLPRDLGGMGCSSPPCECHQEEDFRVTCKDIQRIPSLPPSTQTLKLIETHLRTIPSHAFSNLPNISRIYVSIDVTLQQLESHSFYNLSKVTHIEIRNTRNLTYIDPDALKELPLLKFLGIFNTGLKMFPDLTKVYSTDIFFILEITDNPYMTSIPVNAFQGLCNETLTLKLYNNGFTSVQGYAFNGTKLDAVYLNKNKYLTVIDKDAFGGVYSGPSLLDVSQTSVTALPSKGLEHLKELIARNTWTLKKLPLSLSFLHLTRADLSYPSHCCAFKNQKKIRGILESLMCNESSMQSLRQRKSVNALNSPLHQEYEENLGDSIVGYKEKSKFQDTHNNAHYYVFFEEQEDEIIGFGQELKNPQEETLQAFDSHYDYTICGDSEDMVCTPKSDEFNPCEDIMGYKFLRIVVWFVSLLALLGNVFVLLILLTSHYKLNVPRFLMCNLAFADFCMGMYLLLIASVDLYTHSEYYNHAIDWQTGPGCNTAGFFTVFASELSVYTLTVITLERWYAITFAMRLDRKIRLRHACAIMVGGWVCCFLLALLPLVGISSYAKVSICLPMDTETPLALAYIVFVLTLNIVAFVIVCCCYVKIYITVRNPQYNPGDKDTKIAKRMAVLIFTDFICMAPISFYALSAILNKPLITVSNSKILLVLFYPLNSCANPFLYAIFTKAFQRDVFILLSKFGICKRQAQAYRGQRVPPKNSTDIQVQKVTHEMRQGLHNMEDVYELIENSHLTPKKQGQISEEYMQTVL
Sequence of Nuclear receptor subfamily 1 group I member 2 (Rattus norvegicus) (Q9R1A7 whole entry, looked up): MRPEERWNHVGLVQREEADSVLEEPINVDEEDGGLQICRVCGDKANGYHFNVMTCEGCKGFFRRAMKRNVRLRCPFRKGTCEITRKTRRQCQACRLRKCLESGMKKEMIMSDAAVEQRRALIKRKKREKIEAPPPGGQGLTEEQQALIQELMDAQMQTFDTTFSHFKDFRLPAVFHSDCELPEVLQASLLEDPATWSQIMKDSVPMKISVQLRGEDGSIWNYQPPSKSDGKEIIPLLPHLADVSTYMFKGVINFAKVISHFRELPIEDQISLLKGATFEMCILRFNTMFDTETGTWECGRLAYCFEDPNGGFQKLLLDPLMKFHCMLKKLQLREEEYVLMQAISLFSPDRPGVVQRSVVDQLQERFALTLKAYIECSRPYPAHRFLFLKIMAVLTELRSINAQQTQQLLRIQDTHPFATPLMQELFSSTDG
Sequence of Progesterone receptor (Homo sapiens) (P06401 whole entry, looked up): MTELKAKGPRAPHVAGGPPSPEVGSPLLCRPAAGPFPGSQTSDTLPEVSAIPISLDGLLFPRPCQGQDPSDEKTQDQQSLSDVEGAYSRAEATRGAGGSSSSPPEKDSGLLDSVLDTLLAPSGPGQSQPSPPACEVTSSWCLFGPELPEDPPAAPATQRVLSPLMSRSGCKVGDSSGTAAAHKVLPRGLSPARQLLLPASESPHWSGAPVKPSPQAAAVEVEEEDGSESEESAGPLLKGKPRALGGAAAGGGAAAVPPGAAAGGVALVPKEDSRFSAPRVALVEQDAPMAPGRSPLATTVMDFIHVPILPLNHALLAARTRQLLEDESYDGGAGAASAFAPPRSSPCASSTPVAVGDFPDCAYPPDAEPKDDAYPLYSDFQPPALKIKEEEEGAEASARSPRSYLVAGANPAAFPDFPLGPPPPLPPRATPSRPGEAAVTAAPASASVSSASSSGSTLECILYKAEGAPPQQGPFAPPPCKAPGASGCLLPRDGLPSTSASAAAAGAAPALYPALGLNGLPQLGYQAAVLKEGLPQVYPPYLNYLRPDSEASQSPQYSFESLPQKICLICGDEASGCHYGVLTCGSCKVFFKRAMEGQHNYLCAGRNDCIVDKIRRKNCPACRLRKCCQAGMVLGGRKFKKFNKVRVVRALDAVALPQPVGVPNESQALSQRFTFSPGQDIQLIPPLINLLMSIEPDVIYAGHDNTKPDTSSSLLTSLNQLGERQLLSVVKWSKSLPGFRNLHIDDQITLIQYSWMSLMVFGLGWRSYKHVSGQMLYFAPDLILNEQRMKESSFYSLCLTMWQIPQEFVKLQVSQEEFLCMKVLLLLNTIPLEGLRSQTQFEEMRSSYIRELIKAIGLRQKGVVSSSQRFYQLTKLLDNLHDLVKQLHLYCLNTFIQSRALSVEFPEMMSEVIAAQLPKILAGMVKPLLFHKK
Sequence of Thyrotropin-releasing hormone receptor (Homo sapiens) (P34981 whole entry, looked up): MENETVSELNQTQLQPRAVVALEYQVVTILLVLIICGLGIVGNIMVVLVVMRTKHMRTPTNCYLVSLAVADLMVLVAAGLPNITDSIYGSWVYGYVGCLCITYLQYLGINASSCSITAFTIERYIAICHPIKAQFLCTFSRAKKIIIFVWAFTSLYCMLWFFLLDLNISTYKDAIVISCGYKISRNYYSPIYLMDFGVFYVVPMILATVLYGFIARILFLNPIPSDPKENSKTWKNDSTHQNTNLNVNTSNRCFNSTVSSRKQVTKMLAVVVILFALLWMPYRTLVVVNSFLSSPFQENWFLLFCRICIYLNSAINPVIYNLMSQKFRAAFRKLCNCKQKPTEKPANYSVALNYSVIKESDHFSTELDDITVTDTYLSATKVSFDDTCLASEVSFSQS
Sequence of Cytochrome P450 2D6 (Homo sapiens) (P10635 whole entry, looked up): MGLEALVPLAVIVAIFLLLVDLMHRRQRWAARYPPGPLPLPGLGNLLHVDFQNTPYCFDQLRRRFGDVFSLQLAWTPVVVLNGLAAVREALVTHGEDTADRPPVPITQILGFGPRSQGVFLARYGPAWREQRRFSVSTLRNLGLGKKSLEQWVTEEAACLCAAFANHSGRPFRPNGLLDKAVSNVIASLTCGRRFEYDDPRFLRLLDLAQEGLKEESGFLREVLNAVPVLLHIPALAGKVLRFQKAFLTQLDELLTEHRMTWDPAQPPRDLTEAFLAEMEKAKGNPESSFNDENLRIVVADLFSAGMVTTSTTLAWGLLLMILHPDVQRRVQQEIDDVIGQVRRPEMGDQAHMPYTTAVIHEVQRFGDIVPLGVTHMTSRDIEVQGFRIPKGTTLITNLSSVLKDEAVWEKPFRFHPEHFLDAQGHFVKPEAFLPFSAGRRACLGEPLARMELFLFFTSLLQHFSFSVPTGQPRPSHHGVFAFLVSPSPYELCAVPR

CCOC(=O)Oc1ccc(CCNC(=O)[C@H](CCSC)NC(C)=O)cc1OC(=O)OCC
inactive: Potency [1] | Potency [2] | Potency [3] | Potency [4] | Potency [5] | Potency [6] | outcome [7] | Potency [8] | Potency [9] | Potency [10] | Potency [11] | outcome [12] | Potency [13] | Potency [14] | Potency [15]

CC1=CC[C@@]23C[C@@H]1C(C)(C)[C@@H]2CC[C@H]3C
inactive: Potency [1] | Potency [2] | Potency [3] | Potency [4] | Potency [5] | Potency [6] | Potency [8] | Potency [9] | outcome [16] | outcome [17] | Potency [10] | Potency [11] | Potency [18] | outcome [12] | Potency [13] | Potency [14] | Potency [15]

Cc1ccc(N(CC2=NCCN2)c2cccc(O)c2)cc1
active: Potency [15] 0.776 µM
inactive: Potency [1] | Potency [2] | Potency [3] | Potency [4] | Potency [5] | Potency [6] | outcome [7] | Potency [8] | Potency [9] | Potency [10] | Potency [11] | Potency [18] | outcome [12] | Potency [13] | Potency [14]

COC(OC)OC
inactive: Potency [1] | Potency [2] | Potency [3] | Potency [4] | Potency [5] | Potency [6] | outcome [7] | Potency [8] | Potency [9] | Potency [11] | Potency [18] | outcome [12] | Potency [13] | Potency [14] | Potency [15]

Nc1ccn([C@H]2CS[C@@H](CO)O2)c(=O)n1
inactive: Potency [1] | Potency [2] | Potency [3] | Potency [4] | Potency [5] | Potency [6] | Potency [8] | Potency [9] | Potency [10] | Potency [11] | Potency [18] | max activation [19] -3.24% and -0.136% | Potency [15]

CC(C)c1ccc(C(=O)N=C(N)N)cc1S(C)(=O)=O
inactive: Potency [1] | Potency [2] | Potency [3] | Potency [4] | Potency [5] | Potency [6] | outcome [7] | Potency [8] | Potency [9] | Potency [10] | Potency [11] | Potency [18] | Potency [13] | Potency [14]

CC[C@H]1OC(=O)[C@H](C)[C@@H](O[C@H]2C[C@@](C)(OC)[C@@H](O)[C@H](C)O2)[C@H](C)[C@@H](O[C@@H]2O[C@H](C)C[C@H](N(C)C)[C@H]2O)[C@](C)(O)C[C@@H](C)/C(=N\OCOCCOC)[C@H](C)[C@@H](O)[C@]1(C)O
inactive: Potency [1] | Potency [3] | Potency [4] | Potency [5] | outcome [7] | Potency [8] | Potency [9] | Potency [11] | outcome [12] | max activation [19] 0.558% | Potency [20] | Potency [15]
active: Potency [2] 7.19 µM | Potency [13] 25.5 µM

CSCC[C@H](NC(=O)[C@H](Cc1c[nH]c2ccccc12)NC(=O)CCNC(=O)OC(C)(C)C)C(=O)N[C@@H](CC(=O)O)C(=O)N[C@@H](Cc1ccccc1)C(N)=O
inactive: Potency [1] | Potency [2] | Potency [3] | Potency [4] | Potency [5] | Potency [6] | outcome [7] | Potency [9] | Potency [10] | Potency [11] | Potency [18] | outcome [12] | Potency [13] | Potency [14] | Potency [15]

CCC(Cl)CC(Cl)C(Cl)C(Cl)C(Cl)C(C)Cl (stereo not given)
inactive: activity change, negative = inhibition [1] -0.191% [at 19 µM] | activity change, negative = cytotoxicity [2] 5.27% [at 19 µM] | activation [3] -2.07% [at 19 µM] | activity change, negative = inhibition [4] -4% [at 18.9 µM] | activity change, negative = cytotoxicity [5] -5.89% [at 18.9 µM] | activity change, negative = cytotoxicity [6] 9.92% [at 19 µM] | viability change, negative = cytotoxic [7] -12.4% [at 15.8 µM] | activity change, negative = cytotoxicity [8] 0% [at 15.8 µM] | activity, negative = inhibition [16] 0.125% [at 10.5 µM] | activation [17] 0.352% [at 11.8 µM] | activity change, negative = cytotoxicity [10] -5.6% [at 19 µM] | caspase activation [11] -16.4% [at 19 µM] | activity change, negative = cytotoxicity [18] 10.4% [at 19 µM] | activity change, negative = cytotoxicity [13] 1.11% [at 19 µM] | activity change, negative = inhibition [15] -20% [at 23.6 µM]
active: Potency [14] 1.19 µM
